Source: PubChem (National Center for Advancing Translational Sciences (NCATS))
Only some compounds are listed: those with a hit (about 19% of all), similar ones and a draw of the others.
ELG1 DNA repair – ELG1-dependent DNA repair inhibition; actives 2.3% (n = 330,000); AID 504467; HEK293T ELG1-luciferase reporter, luminescence, 16 h; DNA damage induced by 5-fluorouridine; Potency, µM (doses to about 46.1 µM), most hits filed as inhibitors; note: nearly all actives have a fitted effect of over 55% in size
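Reporter activity after DNA damage by 5-fluorouridine is monitored. Compound-treated cells incubate 16 hr at 37 °C, then ONE-Glo is added for 30 min before luminescence reading.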
IL1B secr inh – inflammasome signaling inhibition, IL-1 beta readout. actives 4.7% (n = 360,000). activity change, % at 57.5 µM. THP-1 LPS/ATP IL-1B secretion, AlphaLISA, 16 h; hits give low values; in the data active = activity change below about -50%; inconclusive = mostly about -30% to -49%
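Secreted IL-1B measured by AlphaLISA bead assay after 16 h compound exposure of THP-1 cells; compounds (final up to 57.5 uM) added 1 h before LPS (250 ng/mL) and ATP (1.25 mM) stimulation; lower signal means less secretion.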
TDP1 block – inhibitors of human tyrosyl-DNA phosphodiesterase TDP1. recombinant TDP1, AlphaScreen DNA substrate cleavage. Potency, µM (top dose mostly 130 µM), usual class: inhibitors. AID 485290. Q9NUW8. actives 0.28% (n = 350,000); note: nearly all actives have a fitted effect of over 40% in size
Target sequence (Q9NUW8 whole entry, looked up): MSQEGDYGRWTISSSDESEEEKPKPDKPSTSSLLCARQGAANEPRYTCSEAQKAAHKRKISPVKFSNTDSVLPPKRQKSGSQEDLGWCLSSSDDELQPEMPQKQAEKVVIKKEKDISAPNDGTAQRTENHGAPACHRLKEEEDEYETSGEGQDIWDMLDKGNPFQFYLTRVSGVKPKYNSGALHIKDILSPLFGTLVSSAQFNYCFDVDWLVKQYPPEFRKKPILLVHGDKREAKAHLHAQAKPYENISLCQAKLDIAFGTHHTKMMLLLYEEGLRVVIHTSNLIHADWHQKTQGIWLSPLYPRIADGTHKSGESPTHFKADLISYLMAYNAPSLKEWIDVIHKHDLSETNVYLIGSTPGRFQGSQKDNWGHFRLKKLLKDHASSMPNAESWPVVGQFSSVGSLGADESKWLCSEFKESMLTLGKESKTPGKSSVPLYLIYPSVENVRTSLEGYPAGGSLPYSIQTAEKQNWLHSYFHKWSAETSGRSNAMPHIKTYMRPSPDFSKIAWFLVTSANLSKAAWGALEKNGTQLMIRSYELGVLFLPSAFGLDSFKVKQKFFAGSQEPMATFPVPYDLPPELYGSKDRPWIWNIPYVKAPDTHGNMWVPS
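Enzyme-compound mixtures sat 15 min at room temperature, followed by a 5 min reaction with 15 nM final substrate and 10 min with AlphaScreen beads. Recombinant human Tdp1 was used at 1 nM final.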
Giardia killer – Giardia lamblia killing; Giardia lamblia trophozoite viability; activity change, % at 7.66 µM, hits read low; actives 0.15% (n = 340,000); AID 540267; in the data active = activity change below about -80%; inconclusive = between about -30% and that limit;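 note: parasites exposed to compound for two days anaerobically before the ATP read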
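Each well holds 100 Giardia trophozoites and compound. After two days (48 hrs) at 37 deg C in anaerobic conditions, ATP is quantified by luminescence.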
TDP1 cell CPT – DT40-hTDP1 cell growth loss with CPT; actives 12% (n = 420,000); Potency, µM (titrated, usually from 46.2 µM), actives largely listed as inhibitors; chicken DT40 Tdp1-/-;hTDP1 cells + 20 nM CPT, ATP luminescence, 48 h; AID 686979; note: nearly all actives have a fitted effect of over 55% in size
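Chicken DT40 Tdp1-/- cells stably complemented with human TDP1 were seeded at 400 cells/well in medium containing 20 nM camptothecin, exposed to pin-transferred compounds, and grown at 37 °C for at least 48 hr. Viability was read as ATP luminescence.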
DT40 TDP1 no CPT – qHTS for Inhibitors of human tyrosyl-DNA phosphodiesterase 1 (TDP1): qHTS in cells in absence of CPT; DT40 Tdp1-/- hTDP1 cells, no CPT, ATP luminescence, 48 h; Potency, µM (series often up to 46.2 µM), hits mostly inhibitors; actives 15% (n = 420,000); AID 686978, 2013; note: nearly all actives have a fitted effect of over 55% in size
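Seeded 400 DT40-hTDP1 cells/well (vehicle DMSO, no 20 nM CPT); pinned compounds; ≥48 hr at 37 °C; CellTiter-Glo luminescence as viability measure.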
Each line names hits and unclear results; the compound was inactive in the other large screens. Unless noted, calls come from the whole dose curve; as a rule, active = well fitted curve in the direction sought with a large enough effect; inconclusive = small, poorly fitted or top-dose-only effect, or another doubt; inactive = no such curve, though single readings can be large; an effect the other way counts as inactive or inconclusive.

CC(C)CSc1ncnc2c1oc1nc3c(cc12)COC(C)(C)C3	none
OC(CNCCc1ccc(C(F)(F)F)cc1)COc1cccc2ccccc12 (centres undefined)	IL1B secr inh -63, TDP1 cell CPT inconclusive, DT40 TDP1 no CPT inconclusive
CCOC(=O)c1c(-c2ccc(C)o2)csc1NC(=O)COC(=O)c1cccs1	TDP1 cell CPT inconclusive, DT40 TDP1 no CPT 18.4µM
COc1ccc(C)cc1NC(=O)c1nn(-c2ccccc2)cc1OC	ELG1 DNA repair inconclusive, IL1B secr inh -87, TDP1 cell CPT inconclusive, DT40 TDP1 no CPT 21µM
CC1CCN(S(=O)(=O)c2cn(CC(=O)Nc3ccc(C#N)cc3)cn2)CC1	TDP1 cell CPT inconclusive, DT40 TDP1 no CPT inconclusive
CCN(CC)CCNC(=O)c1ccc(NC(=O)c2cccc(S(=O)(=O)N3CCc4ccccc43)c2)cc1	IL1B secr inh -84.6, TDP1 cell CPT inconclusive, DT40 TDP1 no CPT inconclusive
CCN1C(=O)[C@H]2[C@H]3[C@H](O)[C@H](O)C/C(=N/NC(=O)OCc4ccc(OC)cc4)[C@@H]3CC[C@@H]2C1=O	none (no result: ELG1 DNA repair, IL1B secr inh, Giardia killer, TDP1 cell CPT, DT40 TDP1 no CPT)
CC(C)C(C)NC(=O)COc1ccc(Sc2ccc(OCC(=O)NC(C)C(C)C)cc2)cc1 (centres undefined)	ELG1 DNA repair 8.2µM, TDP1 cell CPT 12µM, DT40 TDP1 no CPT 8.2µM
Cc1c(Cl)ccc2sc(NC(=O)c3ccc(S(=O)(=O)N4CCCc5ccccc54)cc3)nc12	TDP1 cell CPT inconclusive, DT40 TDP1 no CPT 18.4µM (no result: ELG1 DNA repair, IL1B secr inh, Giardia killer)
Cc1ccc(OCc2cc(C(=O)NCCc3cccnc3)no2)cc1C	ELG1 DNA repair inconclusive, TDP1 cell CPT inconclusive, DT40 TDP1 no CPT inconclusive
CCN(CC)S(=O)(=O)c1cc(NC(=O)C(C)N(C)CC(=O)Nc2c(C)cccc2C)ccc1C (centres undefined)	ELG1 DNA repair 21µM, TDP1 cell CPT 26µM, DT40 TDP1 no CPT 18µM
CCOc1ccc(-n2c(=O)c3sccc3n(Cc3cccc([N+](=O)[O-])c3)c2=O)cc1	TDP1 cell CPT inconclusive, DT40 TDP1 no CPT inconclusive
O=C(O)COc1ccc(C(=O)c2ccccc2)cc1	none
COc1ccc(Br)cc1CNC(=O)Cn1ncn2nc(-c3cccs3)cc2c1=O	TDP1 cell CPT 12µM, DT40 TDP1 no CPT 13µM (no result: ELG1 DNA repair, IL1B secr inh, Giardia killer)
BrC(=C\c1ccccc1)/C=N/N1CCN(c2ccccn2)CC1	ELG1 DNA repair inconclusive, IL1B secr inh -85, TDP1 cell CPT 0.33µM, DT40 TDP1 no CPT 2.6µM
CSc1ncccc1C(=O)OC(C)C(=O)Nc1cccc(S(=O)(=O)N2CCOCC2)c1 (centres undefined)	ELG1 DNA repair inconclusive, TDP1 cell CPT inconclusive, DT40 TDP1 no CPT inconclusive
COCCCNc1nc2c(c(=O)[nH]c(=O)n2C)n1CC(O)COc1ccccc1C (centres undefined)	none
O=C(c1cc(COc2cccc(C(F)(F)F)c2)on1)N1CCC(c2ccccc2)CC1	DT40 TDP1 no CPT inconclusive
CC(CNC(=O)c1cccnc1)NC(=O)c1cccnc1 (centres undefined)	none (no result: ELG1 DNA repair, IL1B secr inh, Giardia killer)
COC(=O)[C@@]12CCCN1[C@H](c1ccc(-c3ccccc3)c(OC)c1)[C@H]1C(=O)N(C)C(=O)[C@H]12	TDP1 cell CPT inconclusive
O=C(c1ccc(CS(=O)Cc2ccc(Cl)cc2)o1)N1CCN(c2ccc(F)cc2)CC1 (centres undefined)	ELG1 DNA repair 23.1µM, IL1B secr inh inconclusive, TDP1 cell CPT inconclusive
Cc1ccc(C(=O)Nc2cccc(-c3nc(CNC(=O)c4ccc(F)cc4Cl)c(C)o3)c2)s1	none (no result: ELG1 DNA repair, IL1B secr inh, TDP1 block, Giardia killer)
COc1cccc2cc(-c3nnc(Nc4c(F)cccc4F)s3)c(=O)oc12	none (no result: ELG1 DNA repair, IL1B secr inh, Giardia killer)
Nc1nc(SCC(=O)c2c(N)n(Cc3ccccc3)c(=O)[nH]c2=O)n[nH]1	none (no result: TDP1 block)
COC(=O)c1cc(S(=O)(=O)NCC2CCN(CCc3ccc(OC)cc3)CC2)cn1C	IL1B secr inh inconclusive
CC1CCN(S(=O)(=O)c2cnc(Cl)c(Br)c2)CC1	ELG1 DNA repair inconclusive, IL1B secr inh -65
CN(C(=O)CSc1nc2c(cnn2-c2ccccc2)c(=O)[nH]1)C1CCS(=O)(=O)C1 (centres undefined)	none (no result: IL1B secr inh, Giardia killer, TDP1 cell CPT, DT40 TDP1 no CPT)
O=[N+]([O-])c1ccc(S(=O)(=O)Nc2nc3ccccc3nc2Nc2ccccc2)cc1	ELG1 DNA repair inconclusive, IL1B secr inh -73, TDP1 cell CPT 3.3µM, DT40 TDP1 no CPT 2.9µM
COc1ccc(OC)c(-c2nc(C(=O)NC3CCN(Cc4ccccc4)CC3)cc3c2[nH]c2ccccc23)c1	TDP1 cell CPT 10µM, DT40 TDP1 no CPT 12µM (no result: TDP1 block)
O=C(c1cc([N+](=O)[O-])ccc1N1CCOCC1)N1CCCCC1	none
